Source: PubChem BioAssay (NCATS)
Inconclusive results are not listed. Active and inactive are the calls of the source. Unless noted, calls follow the shape of the dose curve; as a rule, active = well fitted curve in the direction sought with a large enough effect; inconclusive = small, poorly fitted or top-dose-only effect, or another doubt; inactive = no such curve, though single readings can be large; an effect the other way counts as inactive or inconclusive.

Experiments:
[1] = target: ATP-dependent 6-phosphofructokinase (Trypanosoma brucei brucei) (UniProt O15648); experiment: qHTS Assay to Find Inhibitors of T. brucei phosphofructokinase: hit validation (AID 492961);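 also: luminescence reports ADP formed as PFK phosphorylates fructose-6-phosphate with ATP; % is scaled to controls: 0 for no effect and ±100 for the full control effect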
Chain of ATP-dependent 6-phosphofructokinase (Trypanosoma brucei brucei) (O15648 whole entry, looked up): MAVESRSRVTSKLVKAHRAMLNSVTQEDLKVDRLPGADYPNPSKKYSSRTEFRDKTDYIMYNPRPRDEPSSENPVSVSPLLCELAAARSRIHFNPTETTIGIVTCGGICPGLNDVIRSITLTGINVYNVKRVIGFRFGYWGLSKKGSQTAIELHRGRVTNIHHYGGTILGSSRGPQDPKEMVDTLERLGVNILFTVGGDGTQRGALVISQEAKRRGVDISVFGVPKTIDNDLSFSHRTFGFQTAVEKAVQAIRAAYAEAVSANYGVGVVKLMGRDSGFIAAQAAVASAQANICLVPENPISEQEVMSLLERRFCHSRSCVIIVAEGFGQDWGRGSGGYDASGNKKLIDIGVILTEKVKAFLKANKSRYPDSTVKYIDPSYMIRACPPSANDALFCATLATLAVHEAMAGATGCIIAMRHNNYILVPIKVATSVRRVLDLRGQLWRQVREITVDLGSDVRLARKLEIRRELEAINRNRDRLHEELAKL
In short: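 PFK 1.25 nM, F6P 0.5 mM, ATP 0.1 mM, MgCl2 5 mM, 0.1 M TEA pH 8.0, Tween20 0.01%, BSA 0.1%; 45 min RT. ADP-Glo two-step detection, luminescence. qHTS titration; curve fitting with curve-class categorization.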

[2] = target: Ubiquitin carboxyl-terminal hydrolase 1 (Homo sapiens) (UniProt O94782); experiment: Inhibitors of USP1/UAF1: Pilot qHTS (AID 504865);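 also: rhodamine fluorescence freed from ubiquitin-rhodamine substrate followed over time; top concentration of the series differs between compounds; % is scaled to controls: 0 for no effect and ±100 for the full control effect; nearly all actives have a fitted effect of over 35% in size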
Chain of Ubiquitin carboxyl-terminal hydrolase 1 (Homo sapiens) (O94782 whole entry, looked up): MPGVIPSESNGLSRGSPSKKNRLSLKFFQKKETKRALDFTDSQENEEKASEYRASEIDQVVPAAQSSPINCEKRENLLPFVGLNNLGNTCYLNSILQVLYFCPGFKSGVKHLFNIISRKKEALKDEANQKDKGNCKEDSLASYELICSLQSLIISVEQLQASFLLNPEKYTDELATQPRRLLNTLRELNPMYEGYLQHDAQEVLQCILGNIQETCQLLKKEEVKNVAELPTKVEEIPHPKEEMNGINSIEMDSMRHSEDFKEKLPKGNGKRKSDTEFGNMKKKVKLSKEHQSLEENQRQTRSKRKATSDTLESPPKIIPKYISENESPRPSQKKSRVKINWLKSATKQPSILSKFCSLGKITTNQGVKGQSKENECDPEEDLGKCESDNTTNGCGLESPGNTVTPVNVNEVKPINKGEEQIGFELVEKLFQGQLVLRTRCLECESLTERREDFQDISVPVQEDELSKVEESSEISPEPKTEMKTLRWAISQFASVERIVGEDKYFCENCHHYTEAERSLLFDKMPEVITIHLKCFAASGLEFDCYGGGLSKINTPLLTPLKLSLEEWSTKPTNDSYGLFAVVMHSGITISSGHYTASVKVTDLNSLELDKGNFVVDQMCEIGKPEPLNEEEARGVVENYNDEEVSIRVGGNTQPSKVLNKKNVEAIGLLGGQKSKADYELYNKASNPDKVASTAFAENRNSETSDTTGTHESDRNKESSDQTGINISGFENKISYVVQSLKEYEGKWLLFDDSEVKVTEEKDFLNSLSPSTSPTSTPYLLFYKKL
In short: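 1nM USP1/UAF1 + cpd, 15 min RT; start w/ Ub-Rho 150nM final; kinetic FL 480/540 nm, 6 reads q60 s. Buffer 50mM HEPES pH 7.8, 0.5mM EDTA, 1mM TCEP, 0.01% Tween-20, 0.1 mg/ml BSA.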

[3] = target: Luciferin 4-monooxygenase (Photinus pyralis) (UniProt P08659); experiment: Biochemical firefly luciferase enzyme assay for NPC (AID 624030);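 also: purified P. pyralis luciferase at 10 nM with luciferin and ATP substrate; 0% = DMSO and -100% = full luciferase inhibition by PTC124 control; nearly all actives have a fitted effect of over 70% in size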
Chain of Luciferin 4-monooxygenase (Photinus pyralis) (P08659 whole entry, looked up): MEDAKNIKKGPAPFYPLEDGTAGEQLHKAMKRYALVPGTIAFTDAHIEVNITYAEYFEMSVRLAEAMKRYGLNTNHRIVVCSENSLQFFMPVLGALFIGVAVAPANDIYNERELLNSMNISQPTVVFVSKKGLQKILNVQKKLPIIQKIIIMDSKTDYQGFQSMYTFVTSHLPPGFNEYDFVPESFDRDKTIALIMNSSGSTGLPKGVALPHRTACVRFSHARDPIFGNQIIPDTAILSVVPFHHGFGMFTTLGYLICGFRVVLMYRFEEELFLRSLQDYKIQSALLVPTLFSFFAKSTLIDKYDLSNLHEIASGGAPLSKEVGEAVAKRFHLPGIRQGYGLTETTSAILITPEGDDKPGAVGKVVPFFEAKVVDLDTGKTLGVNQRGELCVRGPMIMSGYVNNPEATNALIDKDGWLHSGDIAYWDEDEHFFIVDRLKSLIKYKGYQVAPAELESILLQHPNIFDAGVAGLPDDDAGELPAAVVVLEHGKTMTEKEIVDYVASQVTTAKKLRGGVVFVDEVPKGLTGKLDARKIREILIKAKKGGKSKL
In short: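 Counter-screen for direct inhibition of the luciferase enzyme by approved-drug library compounds, run at 10 nM enzyme in 50 mM Tris acetate (final). Luminescence was read within 5 min of enzyme-buffer addition and normalized to PTC124 versus DMSO (0%).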

[4] = S16 Schwann cell PMP22 intronic element firefly luciferase assay (AID 624032);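 also: plate controls were DMSO for no effect and PTC124 positive control mean for full effect; nearly all actives have a fitted effect of over 30% in size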
In short: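 Rat S16 Schwann cells stably carrying a PMP22 intronic element-driven Fluc reporter were seeded overnight, then exposed to compounds for 24 h at 37 °C. Luminescence was normalized to PTC124 (positive control) and DMSO (0% activity).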

[5] = S16 Schwann cell PMP22 intronic element beta-lactamase assay (AID 624044; calls by dose curve;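 also: 0% = DMSO and -100% = potassium clavulanate positive control; nearly all actives have a fitted effect of over 15% in size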)
In short: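 Rat S16 Schwann cells with beta-Lac driven by a PMP22 intronic element, compound-treated 24 h at 37 °C. LiveBLAzer FRET B/G read: 460 nm normalized to potassium clavulanate vs DMSO; 535 nm FRET as viability; concentration-effect curves classified.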

[6] = NCATS anti-infectives library activity on HEK293 viability as a counter-qHTS vs the C. elegans viability qHTS (AID 1745854);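 also: HEK293 cells exposed to compounds for 24 hr before the viability read; % is scaled to controls: 0 for no effect and ±100 for the full control effect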
In short: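 HEK293 cells (1,500/well) exposed 24 hr at 37C to 1:5 titrations, up to 41.7 uM final; counter-screen to a C. elegans viability qHTS. Viability by CellTiter-Glo luminescence after 10 min at room temperature; digitonin as control.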

[7] = target: Glutathione peroxidase 1 (Homo sapiens) (UniProt P07203); experiment: Primary qHTS Assay for Inhibitors of Recombinant Selenoprotein Glutathione Peroxidase 1 (GPX1) (AID 1845191); also: % is scaled to controls: 0 for no effect and ±100 for the full control effect; nearly all actives have a fitted effect of over 65% in size
Chain of Glutathione peroxidase 1 (Homo sapiens) (P07203 whole entry, looked up): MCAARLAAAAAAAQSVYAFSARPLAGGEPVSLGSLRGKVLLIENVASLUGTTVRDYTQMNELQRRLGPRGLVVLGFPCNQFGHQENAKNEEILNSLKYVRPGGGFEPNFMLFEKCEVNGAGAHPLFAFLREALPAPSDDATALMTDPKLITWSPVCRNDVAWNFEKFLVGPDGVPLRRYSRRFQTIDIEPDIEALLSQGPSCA
In short: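 Recombinant GPX1 (10 nM final) was preincubated with compound for 30 min at room temperature, then reacted with 1 mM GSH, 0.5 mM CHP, 0.5 mM NADPH and 100 nM glutathione reductase; NADPH fluorescence (340/450 nm) was read at 0 and 15 min.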

[8] = target: Phospholipid hydroperoxide glutathione peroxidase GPX4 (Homo sapiens) (UniProt P36969); experiment: Primary qHTS Assay for Inhibitors of Recombinant Selenoprotein Glutathione Peroxidase 4 (GPX4) (AID 1845192); also: nearly all actives have a fitted effect of over 65% in size
Chain of Phospholipid hydroperoxide glutathione peroxidase GPX4 (Homo sapiens) (P36969 whole entry, looked up): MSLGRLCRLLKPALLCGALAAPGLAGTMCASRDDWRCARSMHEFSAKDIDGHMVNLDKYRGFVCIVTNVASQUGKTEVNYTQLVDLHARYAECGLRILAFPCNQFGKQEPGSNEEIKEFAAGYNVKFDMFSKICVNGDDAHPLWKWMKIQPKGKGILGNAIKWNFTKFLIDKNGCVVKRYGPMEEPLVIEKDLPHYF
In short: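 GR-coupled readout: 100 nM GR, 1 mM GSH, 0.5 mM NADPH; NADPH fluorescence (ex 340/em 450 nm) read at t=0 and after 15 min RT. GPX4 200 nM, preincubated 30 min with compound; substrate 0.5 mM CHP.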

[9] = qHTS profiling for inhibitors of Plasmodium falciparum proliferation (AID 504749); also: nearly all actives have a fitted effect of over 60% in size; also: potency is read from the fitted curve at half-maximal effect;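 as to activity, negative = inhibition: 0% = DMSO vehicle and full inhibition = artemisinin control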; conditions: P. falciparum in erythrocytes, SYBR Green DNA, 72 h, at 28.7 µM (top of the series)
In short: (§1)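 Parasite proliferation within erythrocytes, 72 h exposure. Endpoint: SYBR Green I fluorescence after overnight lysis at room temperature. Controls: 0.29 uM artemisinin, DMSO.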

3D7 = experiment: as above; conditions: P. falciparum in erythrocytes, SYBR Green DNA, 72 h; series mostly up to 28.7 µM
In short: as §1

7G8 = experiment: as above; conditions: P. falciparum in erythrocytes, SYBR Green DNA, 72 h; series mostly up to 28.7 µM
In short: as §1

AA1029 = experiment: as above; conditions: P. falciparum in erythrocytes, SYBR Green DNA, 72 h; series mostly up to 28.7 µM
In short: as §1

AS120 = experiment: as above; conditions: P. falciparum in erythrocytes, SYBR Green DNA, 72 h; series mostly up to 28.7 µM
In short: as §1

ATS189 = experiment: as above; conditions: P. falciparum in erythrocytes, SYBR Green DNA, 72 h; series mostly up to 28.7 µM
In short: as §1

ATS95 = experiment: as above; conditions: P. falciparum in erythrocytes, SYBR Green DNA, 72 h; series mostly up to 28.7 µM
In short: as §1

C2A = experiment: as above; conditions: P. falciparum in erythrocytes, SYBR Green DNA, 72 h; series mostly up to 28.7 µM
In short: as §1

CP185 = experiment: as above; conditions: P. falciparum in erythrocytes, SYBR Green DNA, 72 h; series mostly up to 28.7 µM
In short: as §1

CP191 = experiment: as above; conditions: P. falciparum in erythrocytes, SYBR Green DNA, 72 h; series mostly up to 28.7 µM
In short: as §1

CP192 = experiment: as above; conditions: P. falciparum in erythrocytes, SYBR Green DNA, 72 h; series mostly up to 28.7 µM
In short: as §1

CP194 = experiment: as above; conditions: P. falciparum in erythrocytes, SYBR Green DNA, 72 h; series mostly up to 28.7 µM
In short: as §1

CP201 = experiment: as above; conditions: P. falciparum in erythrocytes, SYBR Green DNA, 72 h; series mostly up to 28.7 µM
In short: as §1

CP215 = experiment: as above; conditions: P. falciparum in erythrocytes, SYBR Green DNA, 72 h; series mostly up to 28.7 µM
In short: as §1

CP217 = experiment: as above; conditions: P. falciparum in erythrocytes, SYBR Green DNA, 72 h; series mostly up to 28.7 µM
In short: as §1

CP237 = experiment: as above; conditions: P. falciparum in erythrocytes, SYBR Green DNA, 72 h; series mostly up to 28.7 µM
In short: as §1

CP238 = experiment: as above; conditions: P. falciparum in erythrocytes, SYBR Green DNA, 72 h; series mostly up to 28.7 µM
In short: as §1

CP247 = experiment: as above; conditions: P. falciparum in erythrocytes, SYBR Green DNA, 72 h; series mostly up to 28.7 µM
In short: as §1

CP250 = experiment: as above; conditions: P. falciparum in erythrocytes, SYBR Green DNA, 72 h; series mostly up to 28.7 µM
In short: as §1

CP252 = experiment: as above; conditions: P. falciparum in erythrocytes, SYBR Green DNA, 72 h; series mostly up to 28.7 µM
In short: as §1

CP256 = experiment: as above; conditions: P. falciparum in erythrocytes, SYBR Green DNA, 72 h; series mostly up to 28.7 µM
In short: as §1

CP260 = experiment: as above; conditions: P. falciparum in erythrocytes, SYBR Green DNA, 72 h; series mostly up to 28.7 µM
In short: as §1

CP262 = experiment: as above; conditions: P. falciparum in erythrocytes, SYBR Green DNA, 72 h; series mostly up to 28.7 µM
In short: as §1

CP265 = experiment: as above; conditions: P. falciparum in erythrocytes, SYBR Green DNA, 72 h; series mostly up to 28.7 µM
In short: as §1

CP266 = experiment: as above; conditions: P. falciparum in erythrocytes, SYBR Green DNA, 72 h; series mostly up to 28.7 µM
In short: as §1

CP269 = experiment: as above; conditions: P. falciparum in erythrocytes, SYBR Green DNA, 72 h; series mostly up to 28.7 µM
In short: as §1

CP297 = experiment: as above; conditions: P. falciparum in erythrocytes, SYBR Green DNA, 72 h; series mostly up to 28.7 µM
In short: as §1

CP315 = experiment: as above; conditions: P. falciparum in erythrocytes, SYBR Green DNA, 72 h; series mostly up to 28.7 µM
In short: as §1

CP329 = experiment: as above; conditions: P. falciparum in erythrocytes, SYBR Green DNA, 72 h; series mostly up to 28.7 µM
In short: as §1

DFO2036 = experiment: as above; conditions: P. falciparum in erythrocytes, SYBR Green DNA, 72 h; series mostly up to 28.7 µM
In short: as §1

DIV17 = experiment: as above; conditions: P. falciparum in erythrocytes, SYBR Green DNA, 72 h; series mostly up to 28.7 µM
In short: as §1

Dd2 = experiment: as above; conditions: P. falciparum in erythrocytes, SYBR Green DNA, 72 h; series mostly up to 28.7 µM
In short: as §1

ECU = experiment: as above; conditions: P. falciparum in erythrocytes, SYBR Green DNA, 72 h; series mostly up to 28.7 µM
In short: as §1

FAB9 = experiment: as above; conditions: P. falciparum in erythrocytes, SYBR Green DNA, 72 h; series mostly up to 28.7 µM
In short: as §1

GB4 = experiment: as above; conditions: P. falciparum in erythrocytes, SYBR Green DNA, 72 h; series mostly up to 28.7 µM
In short: as §1

HB3 = experiment: as above; conditions: P. falciparum in erythrocytes, SYBR Green DNA, 72 h; series mostly up to 28.7 µM
In short: as §1

JCK = experiment: as above; conditions: P. falciparum in erythrocytes, SYBR Green DNA, 72 h; series mostly up to 28.7 µM
In short: as §1

N140 = experiment: as above; conditions: P. falciparum in erythrocytes, SYBR Green DNA, 72 h; series mostly up to 28.7 µM
In short: as §1

PAD = experiment: as above; conditions: P. falciparum in erythrocytes, SYBR Green DNA, 72 h; series mostly up to 28.7 µM
In short: as §1

PC15 = experiment: as above; conditions: P. falciparum in erythrocytes, SYBR Green DNA, 72 h; series mostly up to 28.7 µM
In short: as §1

PC26 = experiment: as above; conditions: P. falciparum in erythrocytes, SYBR Green DNA, 72 h; series mostly up to 28.7 µM
In short: as §1

PC49 = experiment: as above; conditions: P. falciparum in erythrocytes, SYBR Green DNA, 72 h; series mostly up to 28.7 µM
In short: as §1

SC27B = experiment: as above; conditions: P. falciparum in erythrocytes, SYBR Green DNA, 72 h; series mostly up to 28.7 µM
In short: as §1

TAB109 = experiment: as above; conditions: P. falciparum in erythrocytes, SYBR Green DNA, 72 h; series mostly up to 28.7 µM
In short: as §1

TAB113 = experiment: as above; conditions: P. falciparum in erythrocytes, SYBR Green DNA, 72 h; series mostly up to 28.7 µM
In short: as §1

TAB165 = experiment: as above; conditions: P. falciparum in erythrocytes, SYBR Green DNA, 72 h; series mostly up to 28.7 µM
In short: as §1

CC(C)CN(C[C@@H](O)[C@H](Cc1ccccc1)NC(=O)O[C@H]1CCOC1)S(=O)(=O)c1ccc(N)cc1
active: Potency (7G8) 10 µM
inactive: outcome [1] | Potency [2] | Potency [3] | Potency [4] | Potency [5] | Potency [6] | Potency [7] | Potency [8] | activity, negative = inhibition ([9]; parasite line A) -4.85% | activity, negative = inhibition ([9]; parasite line B) -24.9% | Potency (3D7) | Potency (AA1029) | Potency (AS120) | Potency (ATS189) | Potency (ATS95) | Potency (C2A) | Potency (CP185) | Potency (CP191) | Potency (CP192) | Potency (CP194) | Potency (CP201) | Potency (CP215) | Potency (CP217) | Potency (CP237) | Potency (CP238) | Potency (CP247) | Potency (CP250) | Potency (CP252) | Potency (CP256) | Potency (CP260) | Potency (CP262) | Potency (CP265) | Potency (CP266) | Potency (CP269) | Potency (CP297) | Potency (CP315) | Potency (CP329) | Potency (DFO2036) | Potency (DIV17) | Potency (Dd2) | Potency (ECU) | Potency (FAB9) | Potency (GB4) | Potency (HB3) | Potency (JCK) | Potency (N140) | Potency (PAD) | Potency (PC15) | Potency (PC26) | Potency (PC49) | Potency (SC27B) | Potency (TAB109) | Potency (TAB113) | Potency (TAB165)
